Laboratory results reported in PubChem BioAssay AID2253 (Southern Research Specialized Biocontainment Screening …, 2010).
The campaign covered roughly 2,200 compounds. About 1,300 (59%) were called active. No rule for the calls is given here. So high a share suggests a set chosen from earlier hits. These entries were drawn from the full list. Entries with a potency or affinity are not part of this list.

Experiment: THP-1 cell cytotoxicity, dose response, cytotoxicity control for Salmonella PhoP regulon inhibitors, S. typhimurium screen hits (AID 2253)
Details: THP-1 viability, CellTiter-Glo luminescence, 72 h; series mostly up to 50 µM

Row | Compound | outcome
1 | O=C1c2ccccc2C(=O)N1Cc1nc(-c2ccccn2)no1 | inactive
2 | O=C1c2ccccc2C(=O)N1CCCc1nc(-c2ccccn2)no1 | inactive
3 | CCOc1cc(CNn2cnnc2)ccc1OCC(=O)NC1CCCCC1 | inactive
4 | Cc1ccccc1OCC(=O)N/N=C/c1ccco1 | inactive
5 | O=C(COC(=O)/C=C/c1ccco1)Nc1cccc([N+](=O)[O-])c1 | inactive
6 | CCOC(=O)/C=C1\SCC(=O)N1CC(=O)NC1CCCCC1 | inactive
7 | CCn1c(Cc2ccccc2)nnc1SCC(=O)Nc1ccc(S(N)(=O)=O)cc1 | inactive
8 | Cc1cc(C)c(NC(=O)COc2ccccc2C(=O)Nc2ccc3c(c2)oc2ccccc23)c(C)c1 | inactive
9 | N/C(=N\OC(=O)COc1ccc(Cl)cc1)c1cccnc1 | inactive
10 | c1ccc(CCNc2nc3ccccc3s2)cc1 | inactive
11 | Cc1ccc(C(=O)Oc2ccc(C(=O)COC(=O)c3cnccn3)cc2)cc1 | inactive
12 | COc1ccc(/C=C/C(=O)NCCc2nc3ccccc3[nH]2)cc1 | inactive
13 | Nc1nnc(SCc2ccc(F)cc2Cl)s1 | inactive
14 | O=C(CSc1nnc(-c2cccnc2)o1)OC1CCCCC1 | inactive
15 | C/C(=N/NC(=O)Cc1cccn1C)c1ccccc1 | inactive
16 | Cc1oc(CC(C)C)c(CN)c1C(=O)O | inactive
17 | CCCn1c(N)nc2ccccc21 | inactive
18 | Cn1c(-c2ccc(N)cc2)nc2ccccc21 | inactive

Row | Compound | outcome
19 | CCOc1ccccc1Nc1nc2ccccc2n2cnnc12 | inactive
20 | CCCNC(=O)CN(C1CCCCC1)S(C)(=O)=O | inactive
21 | O=C(CSc1n[nH]c(=O)[nH]c1=O)N/N=C/c1ccccc1 | inactive
22 | COc1cc([N+](=O)[O-])ccc1NC(=O)CN(C)C | inactive
23 | CC1CCc2cc(F)cc3c(=O)c(C(=O)O)cn1c23 (stereo not given) | inactive
24 | CCN1C(=O)N/C(=C/c2ccc(Sc3ccc(C)cc3)o2)C1=O | inactive
25 | COc1nccnc1NS(=O)(=O)c1ccc(NC(=S)NC(=O)c2cccnc2)cc1 | inactive
26 | COc1nsnc1NS(=O)(=O)c1ccc(NC(=S)NC(=O)c2cccnc2)cc1 | inactive
27 | O=C(Nc1cccnc1)c1cc(F)cc(F)c1 | inactive
28 | Cc1cccc(C(=O)NC(=S)Nc2ccc(N3CCOCC3)cc2)c1 | inactive
29 | COC(=O)Cc1ccc(NC(=S)N2CCN(c3ccc(F)cc3)CC2)cc1 | inactive
30 | O=C(Nc1ccccc1)Oc1ccc[nH]c1=O | inactive
31 | CCCOc1ccc(C(=O)N2CCCC2C(=O)O)cc1 (stereo not given) | inactive
32 | CC(C)Nc1cc(C(F)(F)F)nc(-c2ccccn2)n1 | inactive
33 | O=C(Nc1ccccn1)NC1CCCCC1 | inactive
34 | COc1ccccc1NCCC(=O)OCC(=O)NC1CCCCCC1 | inactive
35 | O=C(Nc1ccsc1C(=O)NC1CCCCC1)c1ccccc1 | inactive
